# Measurements taken from PubChem BioAssay (NCI).
# The panel holds about 79,000 compounds, 15% with a hit somewhere; the sample as a whole holds those more often. A number with no mark means an inactive call. Activity calls are given as the source filed them. Cut-off read from the data, not from the text of the source: active = growth inhibition above about 70%; inactive = the rest.
# Columns and labels:
# [1] = NCI Yeast Anticancer Drug Screen. Data for the rad52 strain (AID 147);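 note: 0% = growth of vehicle-treated control cultures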; conditions: S. cerevisiae rad52 mutant growth inhibition, stronger effect = higher value
# How it was run: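 Genetically altered yeast (DNA damage repair defect) treated with compound; inhibition calculated relative to vehicle.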
# [2] = NCI Yeast Anticancer Drug Screen. Data for the wt1 strain (AID 149);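 note: 0% = growth of vehicle-treated wt1 cultures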; conditions: S. cerevisiae wt1 strain (SPY 50644) growth inhibition, stronger effect = higher value
# How it was run: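 Compounds are added to wt1 yeast cultures. Growth is then measured. Inhibition is expressed relative to vehicle-treated controls.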
# [3] = NCI Yeast Anticancer Drug Screen. Data for the rad50EPP+ strain (AID 151);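 note: 0% = growth of vehicle-treated control cultures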; conditions: S. cerevisiae rad50 mutant strain, stronger effect = higher value
# How it was run: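 Strain rad50EPP+; compound exposure; % growth inhibition vs vehicle.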
# [4] = NCI Yeast Anticancer Drug Screen. Data for the mgt1 strain (AID 153); conditions: S. cerevisiae mgt1 mutant growth inhibition, stronger effect = higher value
# How it was run: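 Read-out: yeast growth inhibition vs vehicle control. Strain mgt1, drawn from a panel altered in DNA damage repair or cell cycle control.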
# [5] = NCI Yeast Anticancer Drug Screen. Data for the rad50 strain (AID 155);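 note: 0% = growth of vehicle-only cultures of the same strain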; conditions: S. cerevisiae rad50 strain growth inhibition, stronger effect = higher value
# How it was run: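 Inhibition values express reduced yeast growth in compound-treated cultures relative to vehicle-treated controls.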
# [6] = NCI Yeast Anticancer Drug Screen. Data for the mec2-1 strain (AID 157); conditions: S. cerevisiae mec2-1 strain, stronger effect = higher value
# How it was run: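 Cells of the genetically defined mec2-1 yeast strain are incubated with test compound. Inhibition of growth is calculated against vehicle-treated controls.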
# [7] = NCI Yeast Anticancer Drug Screen. Data for the rad14 strain (AID 159);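 note: 0% = growth of vehicle-treated control cultures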; conditions: S. cerevisiae rad14 strain growth inhibition, stronger effect = higher value
# How it was run: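 A mutant yeast strain defective in DNA damage repair is treated with compound; inhibition of its growth is scored against untreated, vehicle-exposed cultures.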
# [8] = NCI Yeast Anticancer Drug Screen. Data for the sgs1 mgt1 strain (AID 161);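 note: 0% = growth of cultures given vehicle only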; conditions: S. cerevisiae sgs1 mgt1 strain, stronger effect = higher value
# How it was run: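 Genetically altered yeast, compound exposure, growth inhibition relative to vehicle.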
# [9] = NCI Yeast Anticancer Drug Screen. Data for the CLN2oe strain (AID 163);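 note: 0% = growth of vehicle-only control cultures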; conditions: S. cerevisiae CLN2oe strain, stronger effect = higher value
# How it was run: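 Strain altered in cell-cycle control, incubated with compound; growth compared to solvent-treated controls.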
# [10] = NCI Yeast Anticancer Drug Screen. Data for the cln2 rad14 strain (AID 165);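 note: 0% = growth equal to vehicle treated cultures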; conditions: S. cerevisiae cln2 rad14 strain, stronger effect = higher value
# How it was run: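 The screen exposed genetically defined yeast (cln2 rad14) to test compounds and scored growth inhibition relative to vehicle-treated controls.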
# [11] = NCI Yeast Anticancer Drug Screen. Data for the bub3 strain (AID 167); conditions: S. cerevisiae bub3 mutant strain, stronger effect = higher value
# How it was run: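 Steps: expose the mutant yeast strain to compound; grow alongside vehicle-treated cultures; measure growth; express inhibition against the vehicle cultures.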
# [12] = NCI Yeast Anticancer Drug Screen. Data for the wt2 strain (AID 169);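 note: 0% = growth of vehicle-treated yeast cultures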; conditions: S. cerevisiae wt2 strain growth inhibition, stronger effect = higher value
# How it was run: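 Steps: yeast strain treated with compound; growth recorded; inhibition calculated relative to cultures given vehicle alone.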
# [13] = NCI Yeast Anticancer Drug Screen. Data for the mlh1 strain (AID 171);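 note: 0% = growth of vehicle-treated control cultures of the same strain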; conditions: S. cerevisiae mlh1 strain growth inhibition, stronger effect = higher value
# How it was run: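 Yeast screen: mutant strain plus compound, growth scored against vehicle control wells.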
# [14] = NCI Yeast Anticancer Drug Screen. Data for the sgs1 strain (AID 173);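 note: 0% = growth of vehicle-only control cultures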; conditions: S. cerevisiae sgs1 mutant, stronger effect = higher value
# How it was run: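 Inhibition of yeast growth served as the measure. The mutant strain was treated with each compound, and growth was normalised to cultures receiving vehicle alone.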
# [15] = NCI Yeast Anticancer Drug Screen. Data for the mlh1 rad18 strain (AID 175); conditions: S. cerevisiae mlh1 rad18 strain growth inhibition, stronger effect = higher value
# How it was run: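 Compound-treated yeast growth, normalised to vehicle controls. Strain bears defined DNA repair mutations.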
# [16] = NCI Yeast Anticancer Drug Screen. Data for the rad18 strain (AID 177); conditions: S. cerevisiae rad18 mutant growth inhibition, stronger effect = higher value
# How it was run: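 Inhibition values reflect reduced yeast growth compared with vehicle-treated controls, using a strain engineered with a DNA damage repair defect.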
# [17] = at 5.0 µM (retest, dose inferred, filed as 0.5)
# [18] = at 50.0 µM (retest, dose inferred, filed as 5.0)
smiles,measurement,setting,value
CCOC(=O)C#Cc1ccc([N+](=O)[O-])cc1,growth inhibition,[1]; at 1.2 µM,0%
same,growth inhibition,[1]; at 3.7 µM,-1%
same,growth inhibition,[1]; at 11.0 µM,-6%
same,growth inhibition,[1]; at 33.0 µM,3%
same,growth inhibition,[1]; at 100.0 µM,17%
same,growth inhibition,[2]; at 1.2 µM,2%
same,growth inhibition,[2]; at 3.7 µM,1%
same,growth inhibition,[2]; at 11.0 µM,3%
same,growth inhibition,[2]; at 33.0 µM,8%
same,growth inhibition,[2]; at 100.0 µM,25%
same,growth inhibition,[3]; at 1.2 µM,8%
same,growth inhibition,[3]; at 3.7 µM,4%
same,growth inhibition,[3]; at 11.0 µM,7%
same,growth inhibition,[3]; at 33.0 µM,23%
same,growth inhibition,[3]; at 100.0 µM,61%
same,growth inhibition,[4]; at 1.2 µM,1%
same,growth inhibition,[4]; at 3.7 µM,-4%
same,growth inhibition,[4]; at 11.0 µM,-6%
same,growth inhibition,[4]; at 33.0 µM,5%
same,growth inhibition,[4]; at 100.0 µM,12%
same,growth inhibition,[5]; at 1.2 µM,0%
same,growth inhibition,[5]; at 3.7 µM,4%
same,growth inhibition,[5]; [17],15%
same,growth inhibition,[5]; at 11.0 µM,3%
same,growth inhibition,[5]; at 33.0 µM,18%
same,growth inhibition,[5]; [18],50%
same,growth inhibition,[5]; at 50.0 µM,96% (active)
same,growth inhibition,[5]; at 100.0 µM,46%
same,growth inhibition,[6]; at 1.2 µM,4%
same,growth inhibition,[6]; at 3.7 µM,-5%
same,growth inhibition,[6]; [17],12%
same,growth inhibition,[6]; at 11.0 µM,7%
same,growth inhibition,[6]; at 33.0 µM,-1%
same,growth inhibition,[6]; [18],36%
same,growth inhibition,[6]; at 50.0 µM,95% (active)
same,growth inhibition,[6]; at 100.0 µM,6%
same,growth inhibition,[7]; at 1.2 µM,1%
same,growth inhibition,[7]; at 3.7 µM,-4%
same,growth inhibition,[7]; at 11.0 µM,4%
same,growth inhibition,[7]; at 33.0 µM,4%
same,growth inhibition,[7]; at 100.0 µM,5%
same,growth inhibition,[8]; [17],31%
same,growth inhibition,[8]; [18],72% (active)
same,growth inhibition,[8]; at 50.0 µM,50.5%
same,growth inhibition,[9]; at 1.2 µM,1%
same,growth inhibition,[9]; at 3.7 µM,-2%
same,growth inhibition,[9]; at 11.0 µM,-3%
same,growth inhibition,[9]; at 33.0 µM,2%
same,growth inhibition,[9]; at 100.0 µM,10%
same,growth inhibition,[10]; [17],-43%
same,growth inhibition,[10]; [18],-7%
same,growth inhibition,[10]; at 50.0 µM,96.8% (active)
same,growth inhibition,[11]; at 1.2 µM,-10%
same,growth inhibition,[11]; at 3.7 µM,-24%
same,growth inhibition,[11]; [17],-10%
same,growth inhibition,[11]; at 11.0 µM,-1%
same,growth inhibition,[11]; at 33.0 µM,1%
same,growth inhibition,[11]; [18],28%
same,growth inhibition,[11]; at 50.0 µM,95.5% (active)
same,growth inhibition,[11]; at 100.0 µM,-8%
same,growth inhibition,[12]; at 1.2 µM,-1%
same,growth inhibition,[12]; at 3.7 µM,1%
same,growth inhibition,[12]; at 11.0 µM,4%
same,growth inhibition,[12]; at 33.0 µM,7%
same,growth inhibition,[12]; at 100.0 µM,11%
same,growth inhibition,[13]; at 1.2 µM,-4%
same,growth inhibition,[13]; at 3.7 µM,-3%
same,growth inhibition,[13]; at 11.0 µM,-10%
same,growth inhibition,[13]; at 33.0 µM,-21%
same,growth inhibition,[13]; at 100.0 µM,-5%
same,growth inhibition,[14]; at 1.2 µM,1%
same,growth inhibition,[14]; at 3.7 µM,0%
same,growth inhibition,[14]; at 11.0 µM,5%
same,growth inhibition,[14]; at 33.0 µM,6%
same,growth inhibition,[14]; at 100.0 µM,15%
same,growth inhibition,[15]; [17],-20%
same,growth inhibition,[15]; [18],63%
same,growth inhibition,[15]; at 50.0 µM,96.8% (active)
same,growth inhibition,[16]; at 1.2 µM,-1%
same,growth inhibition,[16]; at 3.7 µM,-2%
same,growth inhibition,[16]; at 11.0 µM,0%
same,growth inhibition,[16]; at 33.0 µM,15%
same,growth inhibition,[16]; at 100.0 µM,64%
